Screens (PubChem BioAssay)
HTT aggregate: mutant huntingtin aggregation inhibition | PC12 HttQ103-GFP aggregates, Acumen cytometry, 40 h | Potency, µM (titrated, usually from 46.1 µM), inactives show at the top dose activity change, negative = inhibition, hits mostly inhibitors | 1.1% of 220,000 active; also: potency is read from the fitted curve at half-maximal effect; % is scaled to controls: 0 for no effect and ±100 for the full control effect; nearly all actives have a fitted effect of over 60% in size
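Inducible Q103 Huntingtin exon 1–GFP PC12 line, 1500 cells/well in phenol red free DMEM with 5% equine and 5% calf serum. Tebufenozide 100 nM induced expression; compounds titrated; aggregates quantified by cytometry.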
GALK inh: blocks human galactokinase activity. P51570. 0.007% of 270,000 active. Purified GALK, Kinase-Glo residual ATP luminescence. Potency, µM (top dose mostly 57.5 µM), for inactives: at the top dose activity change, negative = inhibition, usual class: inhibitors. AID 1868; also: potency is read from the fitted curve at half-maximal effect; % is scaled to controls: 0 for no effect and ±100 for the full control effect
Target sequence (P51570 whole entry, looked up): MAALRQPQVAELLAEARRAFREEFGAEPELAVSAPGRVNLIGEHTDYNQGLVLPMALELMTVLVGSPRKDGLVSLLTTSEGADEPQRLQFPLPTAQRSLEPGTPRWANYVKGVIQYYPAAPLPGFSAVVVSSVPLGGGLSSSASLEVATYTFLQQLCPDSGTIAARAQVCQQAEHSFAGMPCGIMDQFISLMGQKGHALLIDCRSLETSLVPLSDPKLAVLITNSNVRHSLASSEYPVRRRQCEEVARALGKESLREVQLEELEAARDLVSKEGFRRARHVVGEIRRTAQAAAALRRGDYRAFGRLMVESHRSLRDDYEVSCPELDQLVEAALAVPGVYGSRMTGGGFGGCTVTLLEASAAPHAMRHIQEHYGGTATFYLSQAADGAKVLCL
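5 nM enzyme, 35 uM ATP, 100 uM galactose, 20 mM HEPES pH8.0, 5 mM MgCl2; 1 h RT; residual ATP by Kinase-Glo Plus luminescence, qHTS format.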
PI4K2A block: PI4K2A (human) kinase inhibition; Q9BTU6; activity change, negative = inhibition, % at 76.9 µM; purified PI4K2A, ADP-Glo luminescence, 1 h; hits give low values; 0.13% of 420,000 active; AID 1346378; in the data active = activity change below about -50%; inconclusive = mostly about -30% to -49%;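 also: -100% = wells without enzyme as full effect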
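PI4K2A activity was measured by ADP-Glo luminescence: enzyme (4 ug/mL stock) and phosphatidylinositol (1.2 mM stock) in Tris pH 7.5/MgCl2/EGTA/Triton X-100 buffer were reacted with ATP (300 microM stock) for one hour at ambient temperature.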
HTT ATP protect: cytoprotection in Huntington HTT-Q103 PC12 cell model. Potency, µM (highest dose often 56.4 µM), without a hit: cytoprotection (ATP increase), most hits filed as activators. PC12 HTT-Q103 induced, cytoprotection, ATP luminescence, 40 h. 0.14% of 230,000 active; also: potency is read from the fitted curve at half-maximal effect; % of control where 0% means no effect; nearly all actives have a fitted effect of over 45% in size
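Rat PC12, Q103 Htt exon1-GFP fusion, ecdysone promoter; tebufenozide inducer 100 nM final; compound titration; qHTS, 1500 cells/well; ATPlite luminescent read.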
Starred values were filed as active, the others as inactive; u = inconclusive; x = no result given; ! = a repeat was not active; [ ] = dose if it differs, or a comment. Only a selection was taken, and hits are over-represented in it overall. Unless noted, calls follow the shape of the dose curve; as a rule, active = well fitted curve in the direction sought with a large enough effect; inconclusive = small, poorly fitted or top-dose-only effect, or another doubt; inactive = no such curve, though single readings can be large; an effect the other way counts as inactive or inconclusive.

SMILES	HTT aggregate	GALK inh	PI4K2A block	HTT ATP protect
Cc1ccc(-n2c(C)cc(C(=O)COC(=O)C3=NNC(=O)CC3)c2C)cc1	-29%	1%	8	-8%
CC(=O)N/C(=C/c1ccc2c(c1)OCO2)C(=O)NCC(=O)O	3.2µM*	0%	1	x
CC(=O)N1CCN(c2ccc(NC(=O)c3ccco3)cc2Cl)CC1	x	-7%	0	x
N#C/C(=C(/O)c1ccc(-c2cccc([N+](=O)[O-])c2)o1)c1nc2ccccc2s1	11µM*	-3%	1	-136%
CCN(CC)Cc1ccc(Nc2ccnc3cc(Cl)ccc23)cc1O	x	x	x	14µM*
Cc1c(F)cc2c(=O)c(C(=O)O)cn3c2c1CCC3C (stereo unspecified)	x	x	1	x
CCN(CC)CCN	x	x	0	x
COc1ccccc1C(=O)NCC(=O)Nc1ccccc1	0.35µM*	-1%	-3	-16%
COC1CC2CCC(C)[C@](O)(O2)C(=O)C(=O)N2CCCCC2C(=O)OC(C(C)CC2CCC(O)C(OC)C2)CC(=O)C(C)/C=C(/C)C(O)C(OC)C(=O)C(C)CC(C)C=CC=C/C=C\1C (stereo partly specified)	-2%	x	x	-35%
Cc1ccc(-n2c(CNc3ccc(F)cc3)nnc2SCC(N)=O)cc1	22µM*	-1%	1	-35%
COc1ccc2c(c1)C(=O)[C@H](OC(=O)N[C@H](C)C1CCCCC1)[C@@H](c1ccc(OC)c(Br)c1)O2	x	x	x	-82%
COC(=O)C1CN(Cc2cn(Cc3ccc(OC)cc3)nn2)CCS(=O)(=O)N1Cc1ccc(Cl)cc1 (stereo unspecified)	x	x	5	x
Cc1cc(N2CCN(c3nc4ccccc4s3)CC2)n2ncnc2n1	11µM*	-1%	2	-19%
Cc1cc(C)nc(SCC(=O)Nc2ccnc3ccccc23)n1	u	0%	1	x
CCOc1ccc(NC(=O)CN2CCCN(c3ccc(OC)cc3)CC2)cc1	x	x	-4	x
CCOC(=O)[C@]12CCCCC/C=C\1N(CCc1ccc(Cl)cc1)C(=O)[C@H]2CC(=O)NCC12CC3CC(CC(C3)C1)C2	x	x	-8	x
O=C(/C=C/c1ccccc1)NC(NC(=S)Nc1ccc(Cl)cc1)C(Cl)(Cl)Cl (stereo unspecified)	-16%	-2%	0	-59%
Cn1nc(-c2ccccn2)nc2c(=O)n(C)c(=O)nc1-2	u	1µM*	-63*	-45%[10 µM]
O=C(COCCOCCOCC(=O)Nc1c(I)cc(I)c(C(=O)O)c1I)Nc1c(I)cc(I)c(C(=O)O)c1I	x	x	-2	x
CCc1cccc(C)c1NC(=O)c1cc(C)oc1C	1.3µM*	0%	2	1%[0.074 µM]
Cc1ccc(NS(=O)(=O)c2ccc(C(=O)N3CCN(c4ncccn4)CC3)cc2)cc1	2.5µM*	3%	-4	-92%
CCN(CC)c1ccc2c(c1)oc(=O)c1c(Cl)cc(=O)oc12	13µM*	-13%	u	-40%
O=C(NCCCNc1ccc(C(F)(F)F)cc1[N+](=O)[O-])c1cc(F)c(F)cc1Cl	u	3%	12	-50%
Cc1ccccc1CNC(=O)c1ccccc1C	-5%	3%	-4	-1%[10 µM]
COc1cccc(-n2nnnc2S(C)(=O)=O)c1	2.5µM*	1%	51	-120%
SMILES	HTT aggregate	GALK inh	PI4K2A block	HTT ATP protect
Cc1sc2nc(C3CC3)nc(SCC(=O)N3CCc4ccccc4C3)c2c1C	7.1µM*	-1%	0	-8%[10 µM]
c1ccc(CCNc2nc(-c3ccccc3)cs2)cc1	x	x	-6	x
O=C(CON=C1c2ccccc2-c2ccccc21)NC12CC3CC(CC(C3)C1)C2	11µM*	0%	-2	-6%[10 µM]
COC(=O)[C@@]1(Cc2ccc(F)cc2)[C@H]2c3cc(C(=O)N4CCCC4)n(Cc4ccc(C(F)(F)F)nc4)c3C[C@H]2CN1C(=O)c1ccccc1	-11%	x	2	10µM*
O=[N+]([O-])c1ccc(CSc2nnc(Cc3ccccc3)o2)cc1	-14%[9.22 µM]	-3%	9	-5%[10 µM]
CCN(CC)c1ccc(N=Cc2c(C)[nH]c3ccccc23)cc1	11µM*	0%	-9	x
CCC1(OC(=O)CN(C)C)C(=O)OCc2c1cc1n(c2=O)Cc2cc3c(N)cccc3nc2-1 (stereo unspecified)	x	x	-62*	x
Cc1nc2ccc(S(=O)(=O)NCC(=O)NCc3ccccc3C)cc2s1	x	x	1	x
O=c1nccc(N/N=C/c2ccccc2O)[nH]1	x	14%	-53*	x
COc1cccc2c1nc(C)c1cc(C)oc12	-25%	-4%	0	-8%
COc1cc2c3nnc(-c4ccc(F)cc4)c-3cn(Cc3cccc(F)c3)c2cc1OC	10µM*	-1%	2	-23%
O=C(Nc1ccccc1)N1CCC2(CC1)CCN(C(=O)c1ccncc1)CC2	x	x	x	4%
CCC1(c2ccccc2)C(=O)NCNC1=O	-9%	-1%	3	1.4µM*!
O=C(CSC1=NCCS1)Nc1ccnc2ccccc12	10µM*	-3%	1	26%
COc1ccc(/C=N/Nc2nnc(-c3ncc[nH]3)c3ccccc23)cc1	u	-1%	0	-42%
CCc1cc(C(=O)NNC(=S)NC2CCCCC2)cs1	x	-3%	-3	x
C=C1CC[C@@H](O)C/C1=C/C=C1\CCC[C@]2(C)[C@@H]1CC[C@H]2[C@@H](C)CCCC(C)C	x	x	x	-39%
O=C(Nc1ccc(N2CCCCCC2)cc1)c1ccccc1Cl	-28%	-1%	3	-27%[10 µM]
CC1=C(C)CS(=O)N(c2ccc(S(N)(=O)=O)cc2)C1 (stereo unspecified)	-27%	-2%	-52*	u
CCCCCCOc1ccc(N2C(=O)CC(S/C(N)=N/N=C(\C)c3cccs3)C2=O)cc1 (stereo unspecified)	-1%	-5%	1	0.79µM*
CNC(=O)Nc1cccc(C(F)(F)F)c1	-18%	-2%	-5	3%[10 µM]
Cc1nn(Cc2ccc(Cl)cc2Cl)c(C)c1NC(=O)CCl	3.5µM*	-3%	22	-5%[10 µM]
O=C(CN1CCCC1)NCc1ccccc1	x	-3%	-4	x
O=C(CN(C(=O)c1ccc(Cl)cc1)C1CCCCC1)Nc1ccc(Cl)c([N+](=O)[O-])c1	13µM*	0%	-2	28%[1.9 µM]
CCCCN(C)C(=O)C1CCN(S(=O)(=O)c2ccc3[nH]c(=O)oc3c2)CC1	x	x	1	x
SMILES	HTT aggregate	GALK inh	PI4K2A block	HTT ATP protect
CCCOc1cc(C)c(S(=O)(=O)n2ccc(C)n2)cc1C	13µM*	6%	-3	-17%
Cn1c(=O)c2c(nc(Oc3ccc(-c4ccccc4)cc3)n2C)n(C)c1=O	2.8µM*	0%	-2	-11%
COC(=O)CC1c2ccccc2C(Cc2ccc(OC)cc2)C(C)N1C(=O)OC (stereo unspecified)	x	x	x	-20%[10 µM]
O=C(O)c1ccc(-c2cccc([N+](=O)[O-])c2)o1	5%[9.22 µM]	-2%	-3	18%[10 µM]
O=C(Nc1nc(-c2ccc(F)cc2)cs1)c1cnccn1	10µM*	x	2	1%[10 µM]
O=C(O)Cn1c(=O)n(Cc2ccc(Br)cc2F)c(=O)c2ccc(Cl)cc21	x	x	0	x
